Experimental data published in PubChem BioAssay.
Calls of active or inactive are those of the source.

What was measured:
[1] = system: Wnt5a (protein binding on small-molecule microarray); test: small molecules binding Wnt5a protein – biophysical, small-molecule microarray, 635/667 nm fluorescence, primary screen (AID 1142); conditions: 635 nm fluorescence, higher = more signal;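 also: fluorescence read at 667 nm with signal to noise per printed feature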
[2] = ATP-based viability of Huh7 replicon cells – cell-based, CellTiter-Glo luminescence, basal, 48 h, cytotoxicity control for HCV replication inhibitor project, primary screen (AID 1143); conditions: higher = more signal, called active from +8 up or from −8 down;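 also: Huh7 hepatoma cells carrying a hepatitis C replication reporter with no stimulus; test concentration not given here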
[3] = basal CRE-LacZ reporter activity in PC12 – cell-based, unstimulated, primary screen (AID 1145); conditions: no forskolin, luminescence, 4.5 h, higher = more signal, called active from +8 up or from −8 down
[4] = forskolin-driven CRE-LacZ activity in PC12 – cell-based, CRE-LacZ reporter, forskolin-stimulated, primary screen (AID 1146); conditions: luminescence, 4.5 h, higher = more signal, called active from +8 up or from −8 down;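 also: PC12 cells with 6xCRE LacZ reporter stimulated by forskolin 10 µM; beta-galactosidase reporter signal reflecting CREB driven transcription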
[5] = biological target: Streptavidin (Streptomyces avidinii) (UniProt P22629); test: compounds binding control protein streptavidin – biophysical, small-molecule microarray, 635/667 nm fluorescence, artefact control for SMM compound annotation, primary screen (AID 1147); conditions: higher = more signal;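 also: signal reflects streptavidin binding to arrayed compounds as a control protein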
Streptavidin (Streptomyces avidinii), sequence (P22629 whole entry, looked up): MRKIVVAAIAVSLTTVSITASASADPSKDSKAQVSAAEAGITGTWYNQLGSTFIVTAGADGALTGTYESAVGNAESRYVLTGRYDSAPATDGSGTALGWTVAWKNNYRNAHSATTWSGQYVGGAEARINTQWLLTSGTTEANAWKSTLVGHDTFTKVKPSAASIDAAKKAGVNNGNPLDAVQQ

[6] = probe aInhba binding on compound microarray – biochemical, small-molecule microarray, 635/667 nm fluorescence, primary screen (AID 1148); conditions: higher = more signal;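 also: score merges 667nm spot fluorescence with signal-to-noise for antibody binding to printed compounds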
Torsin-1A (Homo sapiens) [7] = biological target: Torsin-1A (Homo sapiens) (UniProt O14656); test: TOR1A wild-type binding on microarray – cell lysate, small-molecule microarray, lysate, 635/667 nm, primary screen (AID 1149); conditions: COS7 hTOR1A-WT lysate, 635 nm fluorescence, higher = more signal
Torsin-1A (Homo sapiens), sequence (O14656 whole entry, looked up): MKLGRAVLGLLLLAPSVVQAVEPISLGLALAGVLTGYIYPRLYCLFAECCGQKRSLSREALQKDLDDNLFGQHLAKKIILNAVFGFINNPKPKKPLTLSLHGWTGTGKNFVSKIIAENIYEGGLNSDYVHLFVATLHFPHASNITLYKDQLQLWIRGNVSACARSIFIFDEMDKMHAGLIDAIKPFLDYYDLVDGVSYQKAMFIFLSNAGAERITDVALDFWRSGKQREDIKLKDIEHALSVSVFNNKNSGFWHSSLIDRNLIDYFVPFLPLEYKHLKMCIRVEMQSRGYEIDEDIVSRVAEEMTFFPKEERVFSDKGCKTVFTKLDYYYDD

Torsin-1A (Homo sapiens) [8] = biological target: Torsin-1A (Homo sapiens) (UniProt O14656); test: torsin A mutant lysate binding on microarrays – cell lysate, small-molecule microarray, COS7 lysate, 635/667 nm fluorescence, primary screen (AID 1150); conditions: COS7 hTOR1A mutant lysate, 635 nm fluorescence, higher = more signal;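 also: score pools 667 nm emission and signal to noise measuring lysate protein binding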
[9] = system: Sonic hedgehog protein (Shh); test: Sonic hedgehog microarray binding compounds – biochemical, small-molecule microarray, 635/667 nm fluorescence, primary screen (AID 1151); conditions: 635 nm fluorescence, higher = more signal;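 also: Shh protein binding to compounds spotted on small-molecule microarray slides; score combines spot fluorescence intensity with signal-to-noise across triplicate slides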
[10] = optical density shifts of acrAB sulA E. coli – strain DRC41, OD650, 48 h, E. coli filamentation inducer project, primary screen (AID 1152); conditions: higher = more signal, called active from +8 up or from −8 down;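 also: E. coli MC1000 strain DRC41 lacking acrAB efflux pump and sulA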
[11] = probe aLefty1 binding on compound microarray – biochemical, small-molecule microarray, 635/667 nm fluorescence, primary screen (AID 1153); conditions: higher = more signal;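 also: score merges spot fluorescence with signal-to-noise ratio from the scanned slide images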
[12] = plasmodial surface anion channel blockers, osmotic lysis – cell-based, P. falciparum Indochina, OD700, 1 h, primary screen (AID 1154); conditions: P. falciparum Indochina infected RBC osmotic lysis, higher = more signal, called active from +8 up or from −8 down
[13] = plasmodial surface anion channel blockers, osmotic lysis – cell-based, P. falciparum Indochina, OD700, 2 h, primary screen (AID 1155);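 also: lysis reports solute entry through the parasite surface anion channel PSAC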; conditions: P. falciparum Indochina infected erythrocytes, higher = more signal, called active from +8 up or from −8 down
[14] = changes in parasitized red cell lysis, either direction – P. falciparum Indochina, OD700, 3 h, PSAC antagonist project, primary screen (AID 1156); conditions: P. falciparum-infected erythrocytes, osmotic lysis, higher = more signal, called active from +8 up or from −8 down
[15] = plasmodial surface anion channel blockers, osmotic lysis – cell-based, P. falciparum Indochina, OD700, 18 h, primary screen (AID 1157); conditions: P. falciparum Indochina infected erythrocytes, osmotic lysis OD700, 18 h; higher = more signal, called active from +8 up or from −8 down
[16] = S6 kinase pathway phospho-S6 level changes – cell-based, A549, cytoblot, luminescence, serum-stimulated, primary screen (AID 1158); conditions: 5 h, higher = more signal;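 also: serum-stimulated A549 lung adenocarcinoma cells; signal is phosphorylated S6 detected by cytoblot immunostaining with HRP secondary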
[17] = biological target: NADPH oxidase 2 (Homo sapiens) (UniProt P04839); test: compounds shifting NOX2 Amplex Red fluorescence – cell-based, HEK293-NOX2, PMA-stimulated, NOX inhibitor project, primary screen (AID 1159); conditions: 45 min, higher = more signal, called active from +8 up or from −8 down; also: test concentration not given here
NADPH oxidase 2 (Homo sapiens), sequence (P04839 whole entry, looked up): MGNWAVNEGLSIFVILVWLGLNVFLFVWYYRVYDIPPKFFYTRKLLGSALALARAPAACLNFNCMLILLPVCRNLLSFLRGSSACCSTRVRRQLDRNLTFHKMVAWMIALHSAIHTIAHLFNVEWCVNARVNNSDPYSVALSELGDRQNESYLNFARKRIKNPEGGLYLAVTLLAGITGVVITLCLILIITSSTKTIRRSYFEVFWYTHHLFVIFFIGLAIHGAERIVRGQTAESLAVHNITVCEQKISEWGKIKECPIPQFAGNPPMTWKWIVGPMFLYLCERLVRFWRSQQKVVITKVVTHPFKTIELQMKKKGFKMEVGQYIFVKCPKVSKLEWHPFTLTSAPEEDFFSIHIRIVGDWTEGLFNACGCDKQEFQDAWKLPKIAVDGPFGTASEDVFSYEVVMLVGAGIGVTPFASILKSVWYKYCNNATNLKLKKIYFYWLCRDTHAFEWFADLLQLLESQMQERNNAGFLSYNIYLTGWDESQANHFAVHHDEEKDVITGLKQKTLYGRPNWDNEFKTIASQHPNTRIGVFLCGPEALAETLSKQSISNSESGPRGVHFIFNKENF

[18] = biological target: NADPH oxidase 4 (Homo sapiens) (UniProt Q9NPH5); test: compounds shifting NOX4 Amplex Red fluorescence – cell-based, HEK293-NOX4, tetracycline-induced, NOX inhibitor project, primary screen (AID 1160); conditions: HEK293-NOX4, Amplex Red H2O2 fluorescence, 45 min; higher = more signal, called active from +8 up or from −8 down
NADPH oxidase 4 (Homo sapiens), sequence (Q9NPH5 whole entry, looked up): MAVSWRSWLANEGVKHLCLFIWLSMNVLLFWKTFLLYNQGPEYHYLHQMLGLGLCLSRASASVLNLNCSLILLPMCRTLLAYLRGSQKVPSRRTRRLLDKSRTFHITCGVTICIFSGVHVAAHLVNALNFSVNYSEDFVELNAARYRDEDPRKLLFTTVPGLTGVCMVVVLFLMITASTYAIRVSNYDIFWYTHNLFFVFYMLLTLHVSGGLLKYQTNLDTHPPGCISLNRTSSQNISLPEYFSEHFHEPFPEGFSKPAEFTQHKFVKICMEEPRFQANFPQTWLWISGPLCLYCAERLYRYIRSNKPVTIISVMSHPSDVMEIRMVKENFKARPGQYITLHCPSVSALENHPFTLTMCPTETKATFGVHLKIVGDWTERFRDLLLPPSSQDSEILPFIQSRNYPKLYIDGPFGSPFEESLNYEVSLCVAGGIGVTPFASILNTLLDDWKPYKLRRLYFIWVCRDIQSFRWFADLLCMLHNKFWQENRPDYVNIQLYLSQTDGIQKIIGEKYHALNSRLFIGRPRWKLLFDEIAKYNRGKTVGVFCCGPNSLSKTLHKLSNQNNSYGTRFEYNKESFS

[19] = biological target: NADPH oxidase 5 (Homo sapiens) (UniProt Q96PH1); test: compounds shifting NOX5 Amplex Red fluorescence – cell-based, HEK293-NOX5, NOX inhibitor project, primary screen (AID 1161); conditions: HEK293-NOX5, ionomycin, 45 min, higher = more signal
NADPH oxidase 5 (Homo sapiens), sequence (Q96PH1 whole entry, looked up): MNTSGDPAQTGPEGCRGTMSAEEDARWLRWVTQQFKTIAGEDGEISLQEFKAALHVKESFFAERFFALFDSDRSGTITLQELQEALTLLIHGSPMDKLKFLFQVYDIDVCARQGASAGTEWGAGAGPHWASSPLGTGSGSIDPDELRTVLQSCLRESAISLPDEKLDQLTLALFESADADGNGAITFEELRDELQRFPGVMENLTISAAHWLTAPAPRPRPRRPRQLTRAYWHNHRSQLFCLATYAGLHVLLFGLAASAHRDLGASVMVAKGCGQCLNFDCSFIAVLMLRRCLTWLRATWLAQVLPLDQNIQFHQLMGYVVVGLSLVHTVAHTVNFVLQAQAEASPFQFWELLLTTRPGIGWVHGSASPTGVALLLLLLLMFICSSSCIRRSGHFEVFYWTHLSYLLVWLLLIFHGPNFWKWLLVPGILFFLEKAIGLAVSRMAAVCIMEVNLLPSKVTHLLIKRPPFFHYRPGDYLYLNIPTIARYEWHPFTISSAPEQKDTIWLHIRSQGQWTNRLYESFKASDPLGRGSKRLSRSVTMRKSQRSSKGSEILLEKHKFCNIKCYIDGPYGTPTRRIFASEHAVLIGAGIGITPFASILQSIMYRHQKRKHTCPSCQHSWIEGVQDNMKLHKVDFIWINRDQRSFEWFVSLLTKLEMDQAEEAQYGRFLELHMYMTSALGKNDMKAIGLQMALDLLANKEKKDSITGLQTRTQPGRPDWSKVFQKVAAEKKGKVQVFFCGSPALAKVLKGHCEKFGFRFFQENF

| Compound | composite z-score [1] | z-score [2] | z-score [3] | z-score [4] | composite z-score [5] | composite z-score [6] | composite z-score (Torsin-1A (Homo sapiens) [7]) | composite z-score (Torsin-1A (Homo sapiens) [8]) | composite z-score [9] | z-score [10] | composite z-score [11] | z-score [12] | z-score [13] | z-score [14] | z-score [15] | z-score [16] | z-score [17] | z-score [18] | z-score [19] |
| --- | --- | --- | --- | --- | --- | --- | --- | --- | --- | --- | --- | --- | --- | --- | --- | --- | --- | --- | --- |
| CO[C@@H]1COC(=O)[C@H](C)NC(=O)CC=C[C@@H](C)[C@H](NS(=O)(=O)c2ccc(C)cc2)COC(=O)CC=C[C@@H]1C | 0.0543 | 0.189 (inactive) | -0.0234 (inactive) | -0.445 (inactive) | -0.193 | -0.145 | 0.56 | 0.252 | 0.0208 | 0.117 (inactive) | -0.15 | -0.697 (inactive) | -0.207 (inactive) | 0.0724 (inactive) | -0.0387 (inactive) | 0.225 | 0.564 (inactive) | 0.661 (inactive) | 0.661 |
| CC(C)N1CC=CC23O[C@@H]4/C=C\CCCOC(=O)C4[C@H]2C(=O)N(CCO)[C@@H]3C1=O (stereo partly specified) | -0.0732 | -1.04 (inactive) | -0.358 (inactive) | -0.457 (inactive) | -0.0353 | -0.0695 | -0.373 | -0.582 | 0.289 | 3.41 (inactive) | -0.0518 | 2.92 (inactive) | 0.236 (inactive) | 0.716 (inactive) | -0.806 (inactive) | 0.54 | 1.23 (inactive) | 0.375 (inactive) | 1.84 |
| C=C(COC)/C(=C/C[C@@H](OC(C)=O)c1cccc(OCCO)c1)c1cc(C(=O)OC)ccc1OC | 0.0467 | -1.42 (inactive) | 4.69 (inactive) | -1.89 (inactive) | -0.798 | -0.0221 | 0.284 | -0.0193 | 0.654 | 1.37 (inactive) | 0.0319 | 15.7 (active) | 0.098 (inactive) | 0.363 (inactive) | -1.44 (inactive) | -0.316 | 1.51 (inactive) | 1.28 (inactive) | -1.1 |
| CCOC(=O)C[C@H]1[C@H](OC(=O)Cc2ccc3c(c2)OCO3)[C@@H](NC(=O)CC(C)C)c2cc(OCCCO)ccc2N1C(=O)c1ccccc1 | 0.416 | -0.957 (inactive) | 0.162 (inactive) | -1.48 (inactive) | -0.195 | 0.126 | -0.155 | 0.287 | 0.526 | 2.39 (inactive) | 0.0698 | 0.4 (inactive) | -1.02 (inactive) | -0.462 (inactive) | -1.5 (inactive) | 0.622 | 0.337 (inactive) | 0.52 (inactive) | 0.47 |
| CO[C@H]1O[C@H](CO)[C@@H](OC(=O)CCc2ccccc2)[C@@H]2OC(=O)[C@H](Cc3cccc(Br)c3)C/C=C/C[C@@H](Cc3cccc(Br)c3)C(=O)O[C@@H]12 | -0.0182 | -3.47 (inactive) | -0.198 (inactive) | -0.896 (inactive) | -0.115 | -0.147 | 1.07 | 0.358 | -0.149 | 3.1 (inactive) | -0.139 | 1.18 (inactive) | -0.807 (inactive) | -0.856 (inactive) | -1.19 (inactive) | 2.26 | 2.16 (inactive) | 1.57 (inactive) | 1.28 |
| CN1C2C=C(c3ccc(CO)cc3)C(C3C(=O)N(C(N)=O)C(=O)C32)C1c1cccs1 (stereo unspecified) | -0.25 | -0.975 (inactive) | 2.09 (inactive) | -1.5 (inactive) | -0.487 | -0.0791 | 0.0899 | 0.782 | 1.4 | 1.37 (inactive) | -0.0893 | 2.26 (inactive) | -1.44 (inactive) | -0.71 (inactive) | -1.37 (inactive) | -0.402 | 1.57 (inactive) | -0.124 (inactive) | -0.0981 |
| O=C1c2ccccc2[C@](Cc2ccccc2I)(C(=O)O)[C@H](c2ccc(CO)cc2)N1C1CCCCC1 | 0.818 | -4.42 (inactive) | 0.001 (inactive) | -0.298 (inactive) | 0.947 | 0.0676 | 0.0702 | 0.76 | 0.636 | 2.84 (inactive) | 0.138 | 3.72 (inactive) | 0.525 (inactive) | 0.974 (inactive) | -0.339 (inactive) | 2.86 | 1.06 (inactive) | -0.737 (inactive) | -0.473 |
| C=CCN1C(=O)[C@]2(O[C@H](CCn3cc(CCO)nn3)[C@@H]([Si](C)(C)c3ccc(OC)cc3)[C@@H]2C)c2cc(NC(=O)c3ccc(OC)cc3)ccc21 | 0.46 | -4.16 (inactive) | 7.29 (inactive) | -1.63 (inactive) | 0.132 | -0.0598 | 1.06 | 0.66 | 1.61 | 1.24 (inactive) | 0.13 | 11.3 (active) | -0.0473 (inactive) | 0.715 (inactive) | -1.36 (inactive) | 0.173 | 0.891 (inactive) | 1.28 (inactive) | 0.385 |
| CO[C@H]1COC(=O)[C@H](C)NC(=O)CC=C[C@@H](C)[C@H](NS(=O)(=O)c2ccc(C)cc2)COC(=O)CC=C[C@@H]1C | -0.0879 | -0.831 (inactive) | 0.429 (inactive) | -1.27 (inactive) | -0.052 | -0.123 | 0.961 | 0.0627 | 1.38 | -0.154 (inactive) | -0.232 | 0.868 (inactive) | 0.41 (inactive) | 0.229 (inactive) | 0.33 (inactive) | 0.356 | 0.734 (inactive) | 0.631 (inactive) | 0.971 |
